The list is not random: actives were taken first. Their share in the collection is about 8%.
RORgamma inh = blocks mouse ROR gamma transcriptional activity. P51450. Drosophila S2 Gal4-RORgamma UAS-luciferase reporter, 20 h. Potency, µM (series often up to 53.6 µM), usual class: inhibitors. 310,000 compounds, 5.4% hits. AID 2551; also: nearly all actives have a fitted effect of over 60% in size
Target sequence (P51450 whole entry, looked up, the tested form may be a part): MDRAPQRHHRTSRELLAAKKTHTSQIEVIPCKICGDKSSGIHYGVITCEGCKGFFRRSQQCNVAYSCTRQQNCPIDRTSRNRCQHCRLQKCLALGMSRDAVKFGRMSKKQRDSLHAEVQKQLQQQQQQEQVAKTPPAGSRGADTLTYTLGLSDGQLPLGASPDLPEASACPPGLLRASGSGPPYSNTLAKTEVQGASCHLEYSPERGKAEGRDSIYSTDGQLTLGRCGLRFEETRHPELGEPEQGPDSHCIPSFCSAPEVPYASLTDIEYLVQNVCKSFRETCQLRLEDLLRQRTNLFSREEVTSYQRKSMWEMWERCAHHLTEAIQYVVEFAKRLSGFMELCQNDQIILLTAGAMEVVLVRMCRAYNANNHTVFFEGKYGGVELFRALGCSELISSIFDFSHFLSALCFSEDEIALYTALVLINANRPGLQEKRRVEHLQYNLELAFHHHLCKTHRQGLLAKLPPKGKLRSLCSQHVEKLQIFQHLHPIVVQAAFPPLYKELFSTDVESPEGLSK
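Stable Schneider cell line, Gal4 DNA-binding domain fused to ROR gamma, UAS-luciferase. Cmpd 1 hr RT → CuSO4 700 uM final → 20 hr RT → luciferase reagent 10 min → luminescence.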
VP16 counter = Gal4-VP16 reporter inhibition counter-screen | Drosophila S2 Gal4-VP16 UAS-luciferase, luminescence, 20 h | Potency, µM (doses to about 53.6 µM), hits mostly inhibitors | 310,000 compounds, 3.5% hits | AID 2546;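 also: Gal4-VP16 expression switched on by copper sulfate through the metallothionein promoter; nearly all actives have a fitted effect of over 50% in size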
TSHR antag = blocks TSH signaling through the human TSH receptor. TSHR-expressing cells, TSH-stimulated cAMP HTRF, 2 h; stronger effect = lower value. P16473. activity change, negative = inhibition, % at 11.5 µM. 330,000 compounds, 0.2% hits;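 active = activity change below a set negative limit, meaning inhibition stronger than a set level, cut at about -70% in these data; inconclusive = activity change between two set negative limits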
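Read-out is FRET at 665 nm (cryptate excitation 337 nm) from a cryptate-tagged anti-cAMP antibody, competed by cell cAMP against cAMP-d2. Compounds are tested on freshly harvested TSHR cells challenged with 4nM TSH (EC80) for 2 hours at 37 deg C.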
ELG1 DNA repair = inhibitors of ELG1-dependent DNA repair in HEK293T cells | Potency, µM (series often up to 46.1 µM), hits mostly inhibitors | 330,000 compounds, 2.3% hits | AID 504467 | HEK293T ELG1-luciferase reporter, luminescence, 16 h; DNA damage induced by 5-fluorouridine; also: nearly all actives have a fitted effect of over 55% in size
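Overnight (16 hr) co-exposure of 2,000 cells/well to 5-fluorouridine and compound at 37 °C preceded detection. Luciferase was quantified via ONE-Glo luminescence; loss of signal denotes inhibition.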
Coupling enz = counter-screen for Giardia aldolase inhibitors: coupling enzyme system | coupling enzyme system counterscreen, AmpLite Red fluorescence | AID 2472 | activity change, negative = inhibition, % at 58.2 µM, hits read low | 290,000 compounds, 0.67% hits; in the data active = activity change below about -30%
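Coupling enzymes only (glyceraldehyde-3-phosphate) + compound, at 57.5 uM final, 10 min RT; add substrate/coupling/AmpLite Red mix, 20 min RT; fluorescence ex 525/em 598 nm. Actives flag coupling-system interference.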
Of the large screens only hits and unclear results are named; the others gave an inactive call. Unless noted, calls follow the shape of the dose curve; as a rule, active = well fitted curve in the direction sought with a large enough effect; inconclusive = small, poorly fitted or top-dose-only effect, or another doubt; inactive = no such curve, though single readings can be large; an effect the other way counts as inactive or inconclusive.

Cc1ccc(C)c(C(=O)CSc2nnnn2C(C)C)c1	ELG1 DNA repair inconclusive
COc1cc(OC)cc(-c2nnc(NC(=O)Cc3ccc(F)cc3)o2)c1	RORgamma inh 0.708µM, VP16 counter 0.631µM (no result: Coupling enz)
CCOC(=O)c1cc(CC)sc1/N=C/c1c(O)ccc2ccccc12	Coupling enz -34.5
COc1cccc(/C=N/n2c(C3CCCCC3)n[nH]c2=S)c1OC	RORgamma inh 3.2µM, VP16 counter 7.1µM, ELG1 DNA repair inconclusive
CCOc1ccc(NC(=O)CCCN2C(=S)NC(C)(C)CC2C)cc1 (stereo not drawn)	RORgamma inh inconclusive, VP16 counter inconclusive
COc1ccc(CNCC(O)COc2cccc3c2OC(C)(C)C3)cc1 (stereo not drawn)	VP16 counter 10µM, ELG1 DNA repair 9.2µM
O=C(/C=C/c1ccc(/C=C/C(=O)Nc2ccc(C3=NCCN3)cc2)cc1)Nc1ccc(C2=NCCN2)cc1	none (no result: TSHR antag, ELG1 DNA repair)
NC(=S)N/N=C\c1c(OCc2ccccc2Cl)ccc2ccccc12	RORgamma inh 1.1µM, VP16 counter 3.2µM, ELG1 DNA repair inconclusive
O=C(OCc1c(-c2ccccc2)ncc2ccccc12)c1ccc(F)cc1	ELG1 DNA repair inconclusive (no result: RORgamma inh, VP16 counter, Coupling enz)
C/C(=N\NC(=O)c1ccc(F)cc1)c1ccccn1	RORgamma inh 0.25µM, VP16 counter 0.4µM, ELG1 DNA repair inconclusive
Cc1cc2c3c([nH]c2cc1S(=O)(=O)N1CCC2(CC1)OCCO2)CCCC3=O	VP16 counter inconclusive, ELG1 DNA repair inconclusive (no result: Coupling enz)
CCc1nc(Nc2ccc(OC)c(OC)c2)c2nnn(Cc3ccccc3Cl)c2n1	RORgamma inh inconclusive, VP16 counter inconclusive, ELG1 DNA repair 13µM
Oc1ccc2ccccc2c1C=NC12CN3CCN(CN(C3)C1)C2	Coupling enz -47.8
COc1cc2c(cc1NC(=O)COc1ccccc1OC)oc1ccccc12	none
O=C(N/N=C\c1ccc(Cl)s1)c1ccc(Cn2cccn2)o1	RORgamma inh 10µM
CC(C)[C@H](O)C1=CCCCC1=O	none (no result: TSHR antag, ELG1 DNA repair)
COc1ccc(-c2cc3nc(C)c(CCC(=O)NCc4ccc(F)cc4)c(C)n3n2)c(OC)c1	ELG1 DNA repair 25.9µM
CCN(C(=O)COC(=O)c1ccc2c(c1)OCO2)c1ccc(F)cc1	none (no result: RORgamma inh, VP16 counter, Coupling enz)
CCCOc1ccc(C(=O)NC(=S)NNC(=O)c2c(-c3ccccc3)noc2C)cc1	RORgamma inh 3.98µM, VP16 counter inconclusive, ELG1 DNA repair 7.3µM
COc1ccc(NC(=S)NCCc2c[nH]c3ccc(OC)cc23)c(OC)c1	RORgamma inh 14µM, VP16 counter inconclusive, ELG1 DNA repair inconclusive
CC(=O)OCC(=O)[C@@]1(O)[C@H](OC(C)=O)C[C@H]2[C@@H]3CCC4=CC(=O)C=C[C@]4(C)[C@@]3(F)[C@@H](O)C[C@@]21C	none (no result: TSHR antag, ELG1 DNA repair)
Cc1ccc(-n2c(-c3ccccc3)n[nH]c2=S)c(C)c1	RORgamma inh 5µM, VP16 counter 4.5µM
CC(C)c1ccccc1NC(=O)C1CCCN(C(=O)c2ccc(Cl)cc2)C1 (stereo not drawn)	none (no result: RORgamma inh, VP16 counter, Coupling enz)
CC(C)=CCc1c(O)cc(O)c2c1O[C@H](c1ccccc1)CC2=O	none (no result: TSHR antag, ELG1 DNA repair)
CCCn1c(C)nc2c(NCCN3CCCCC3)nc(C)nc21	none (no result: TSHR antag, ELG1 DNA repair)
COc1ccc(NC(=O)c2ccc(S(=O)(=O)N(C)C)cc2)cc1OC	none
CNC(=S)NCCc1ccccc1	ELG1 DNA repair inconclusive
CN(Cc1cn(-c2ccccc2)nc1-c1ccc2c(c1)OCO2)Cc1nccn1C	RORgamma inh 11µM, VP16 counter 11µM, ELG1 DNA repair inconclusive
O=C(O)/C(=C\c1cccc(OCc2ccccc2)c1)c1ccc(F)cc1	none
C/C(=N\N=C(/N)SC1CC(=O)N(c2ccc(Cl)cc2)C1=O)c1cccs1 (stereo not drawn)	RORgamma inh 13µM, VP16 counter inconclusive
O=C(O)CSc1nnc(CSc2nc3ccccc3s2)n1-c1ccccc1	none
N#C/C(=C/c1cn(-c2ccccc2)nc1-c1cccc(OCc2ccccc2)c1)C(=O)NCCCn1ccnc1	RORgamma inh inconclusive, VP16 counter inconclusive, ELG1 DNA repair 13µM
S=c1[nH]nc(COc2ccccc2)n1Cc1ccccc1	RORgamma inh 1.58µM, VP16 counter 6.31µM
CC(NC(=O)CN1C(=O)NC2(CCc3ccccc32)C1=O)c1ccccc1 (stereo not drawn)	none (no result: RORgamma inh, VP16 counter, Coupling enz)
O=C(Nc1nnc(-c2ccccn2)o1)c1cccc(Br)c1	RORgamma inh 0.501µM, VP16 counter 0.891µM
COc1ccc(CNC(=O)[C@H](C)NC(=O)N2CCn3c2nc2ccccc23)cc1	none (no result: Coupling enz)
Nc1nonc1C(=O)N/N=C/c1ccc(-c2cccc([N+](=O)[O-])c2)o1	ELG1 DNA repair inconclusive
Cc1ccc2nc(C)c3c(c2c1)OC(C(C)(Cl)Br)C3 (stereo not drawn)	none
CCNC(=S)Nc1ccc(Cc2nc3ccccc3[nH]2)cc1	none
S=C(NCc1ccccc1)Nc1ccc(Cl)cc1	RORgamma inh 4.5µM, VP16 counter inconclusive
CC1CCCN(C(=O)c2ccc(Br)c(S(=O)(=O)N3CCOCC3)c2)C1 (stereo not drawn)	none (no result: RORgamma inh, VP16 counter, Coupling enz)
Cc1cc(Cn2nc(C(=O)NCc3cccc(Br)c3)cc2-c2ccccc2)on1	ELG1 DNA repair inconclusive (no result: RORgamma inh, VP16 counter, Coupling enz)
CCn1c(CCn2c3ccccc3c3ccccc32)n[nH]c1=S	RORgamma inh 5.6µM, VP16 counter 6.3µM
COc1ccc(/C=N/Nc2nc(-c3cccnc3)nc3ccccc23)cc1OC	ELG1 DNA repair 6.51µM
CCN1C(=O)S/C(=C/c2ccc(Sc3nc4ccccc4[nH]3)o2)C1=O	RORgamma inh 5.6µM, VP16 counter 3.2µM, ELG1 DNA repair 12µM
O=c1c(-c2ccccc2)nc2cnc(N3CCOCC3)nc2n1C1CC1	none (no result: TSHR antag, ELG1 DNA repair)
COc1ccc(CCNC(=O)Cc2ccc(NS(=O)(=O)c3ccc(F)cc3)cc2)cc1OC	none (no result: RORgamma inh, VP16 counter, Coupling enz)
Cc1ccc(C(=O)OCC(=O)NC2CCCC2)cc1C	none
Cc1ccc(-c2noc(Cn3cc(S(=O)(=O)N4CCCC4)ccc3=O)n2)cc1	none (no result: RORgamma inh, VP16 counter, Coupling enz)
Nc1nc(SCC(=O)NC2CCCCC2)n[nH]1	none (no result: Coupling enz)
CCC(=O)Nc1nc(N)n(-c2ccccc2)n1	none
O=S(=O)(Nc1ccc2c(c1)OCCO2)c1c(F)cccc1F	none
CC1=CC2=NC(=O)/C(=C\c3cccn3CCOc3ccc(C)c(C)c3)C(=N)N2O1	VP16 counter inconclusive, ELG1 DNA repair 18µM
COCc1cc(CN2CCN(C)CC2)c(O)c2ncccc12	RORgamma inh 3.16µM, VP16 counter 5.62µM
Cc1csc(NC(=O)c2ccc(OCC3CCCO3)cc2)n1 (stereo not drawn)	RORgamma inh 3.55µM, VP16 counter inconclusive, ELG1 DNA repair inconclusive
Cc1ccsc1/C=N/NC(=O)Nc1ccccc1	VP16 counter inconclusive, ELG1 DNA repair inconclusive
COc1cc(O)ccc1C(=O)CCc1ccc(O)cc1	none
CC(=O)Nc1ccc(S(=O)(=O)/N=C2\C(=O)c3ccccc3C([O-])=C2n2cc[n+](-c3ccccn3)c2)cc1	ELG1 DNA repair inconclusive, Coupling enz -39
COCC(=O)N(CCc1ccc(OC)cc1)Cc1nc2ccccc2c(=O)[nH]1	RORgamma inh 5µM, VP16 counter 7.1µM
Cc1ccc(/C=C/S(=O)(=O)NCC(=O)OCC(=O)Nc2c(F)cccc2F)cc1	none (no result: RORgamma inh, VP16 counter, Coupling enz)
NS(=O)(=O)c1ccc(NC(=O)c2cc(-c3cc(Cl)ccc3O)n[nH]2)cc1	ELG1 DNA repair 5.2µM

Screening data as filed in PubChem BioAssay.
